Only some compounds are listed: those with a hit (about 10% of all), similar ones and a draw of the others.
BAZ2B block = qHTS Assay for Inhibitors of BAZ2B; Potency, µM (top dose mostly 114 µM), inactives show at the top dose activity change, negative = inhibition, usual class: inhibitors; AID 504333, 2011; hit rate 4.4% among 360,000; Bromodomain adjacent to zinc finger domain protein 2B (Homo sapiens), Q9UIF8; AlphaScreen BAZ2B-H3K14Ac peptide displacement; note: potency is the fitted concentration of half-maximal effect; % is set by controls: 0 for no effect and ±100 for the full control effect; nearly all actives have a fitted effect of over 60% in size
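Compounds, titrated to a top concentration of 110 uM, were incubated 30 min at room temperature with preformed BAZ2B/acetyl-K14 H3 peptide complex (50 nM each). Proximity signal was measured by AlphaScreen after 20 min with beads.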
Six1-Eya2 blk = qHTS Assay for Inhibitors of the Six1/Eya2 Interaction; Homeobox protein SIX1 (Homo sapiens) + Protein phosphatase EYA2 (Homo sapiens), …; AlphaScreen GST-Six1/His-Eya2 binding, biochemical; active compounds read low; activity change, % (no concentration beside the values); hit rate 0.56% among 360,000; AID 651725, 2012; in the data active = activity change below about -65%; inconclusive = mostly about -30% to -63%; note: % is set by controls: 0 for no effect and ±100 for the full control effect
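AlphaScreen with GST-Six1 and His-Eya2 (5X mix: 250 nM and 500 nM), glutathione donor and nickel acceptor beads; buffer 50 mM Tris pH 8.0, 300 mM NaCl, 1 mM TCEP; 1 h at 37 C in the dark.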
G9a inh = qHTS Assay for Inhibitors of Histone Lysine Methyltransferase G9a; Histone-lysine N-methyltransferase EHMT2 (Homo sapiens), Q96KQ7; G9a H3K9 monomethylation, AlphaScreen, 2 h; Potency, µM (titrated, usually from 102 µM), for the others: at the top dose activity, negative = inhibition, hits mostly inhibitors; hit rate 8.8% among 350,000; AID 504332, 2011; note: potency is the fitted concentration of half-maximal effect; % is set by controls: 0 for no effect and ±100 for the full control effect; nearly all actives have a fitted effect of over 75% in size
Target sequence (Q96KQ7 913-1193 limits assumed): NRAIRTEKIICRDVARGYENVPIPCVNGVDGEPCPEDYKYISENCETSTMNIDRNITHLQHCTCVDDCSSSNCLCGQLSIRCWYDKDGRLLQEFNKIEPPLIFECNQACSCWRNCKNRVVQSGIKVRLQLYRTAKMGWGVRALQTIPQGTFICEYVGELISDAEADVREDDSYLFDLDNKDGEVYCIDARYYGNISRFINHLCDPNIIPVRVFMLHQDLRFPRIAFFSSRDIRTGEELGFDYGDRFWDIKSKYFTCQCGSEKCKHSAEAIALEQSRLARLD
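Signal arises when biotinylated H3K9 peptide, once monomethylated, bridges streptavidin donor and antibody-captured acceptor beads. Enzyme at 20 nM was preincubated 15 min with test compounds; peptide 500 nM and SAM 20 uM then reacted for 2 h.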
JMJD2A Tudor = qHTS Assay for Inhibitors of JMJD2A-Tudor Domain; AlphaScreen JMJD2A-Tudor / H3K4me3 peptide binding; AID 504339, 2011; Potency, µM (series often up to 114 µM), without a hit: top-dose activity change, negative = inhibition, hits mostly inhibitors; hit rate 4.4% among 390,000; note: potency is the fitted concentration of half-maximal effect; % is set by controls: 0 for no effect and ±100 for the full control effect; nearly all actives have a fitted effect of over 50% in size
CtBP-E1A blk = qHTS Assay for Inhibitors of the CtBP/E1A Interaction. CtBP / adenovirus E1A interaction (AlphaScreen). AlphaScreen GST-E1A/His-CtBP binding, 1536-well; active compounds read low. activity change, % (no concentration beside the values). hit rate 0.49% among 340,000; in the data active = activity change below about -65%; inconclusive = mostly about -30% to -63%; note: % is set by controls: 0 for no effect and ±100 for the full control effect
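Protein mix (5X: 125 nM each GST-E1A, His-CtBP) was incubated with pinned compound 2 h at 37 deg C in dark, in 50 mM Tris pH 8.0 buffer with 300 mM NaCl. Glutathione donor and nickel acceptor beads followed; AlphaScreen signal read after 1 h.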
HP1b binding inh = HTS for Inhibitors of HP1-beta Chromodomain Interactions with Methylated Histone Tails | Potency, µM (top dose mostly 114 µM), inactives show at the highest dose activity change, negative = inhibition, usual class: inhibitors | AlphaScreen HP1-beta / biotin-H3K9me3 peptide binding | hit rate 0.56% among 390,000 | AID 540317, 2011 | Chromobox protein homolog 1 (Homo sapiens), P83916; note: potency is the fitted concentration of half-maximal effect; nearly all actives have a fitted effect of over 70% in size
Target sequence (P83916 whole entry, looked up): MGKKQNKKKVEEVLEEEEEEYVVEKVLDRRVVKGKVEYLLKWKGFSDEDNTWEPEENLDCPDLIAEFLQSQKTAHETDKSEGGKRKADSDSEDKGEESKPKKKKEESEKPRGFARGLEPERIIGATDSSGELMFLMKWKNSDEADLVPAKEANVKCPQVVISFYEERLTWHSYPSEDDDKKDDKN
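Compound inhibition of the preformed complex between 50 nM HP1-beta and 50 nM biotinylated H3K9me3 peptide was read by AlphaScreen. Buffer was PBS pH 7.4 with 0.01% Tween-20. Incubations ran 30 min at room temperature, with 10 ug/mL donor/acceptor beads.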
* marks the source's active call; other numbers are inactive results; ? = inconclusive; . = not tested or not shown; [ ] = dose if it differs, or a comment. Unless noted, calls come from the whole dose curve; as a rule, active = well fitted inhibition curve with a large enough effect; inconclusive = small, poorly fitted or top-dose-only effect; inactive = no such curve, though single readings can be large or run the other way.

SMILES	BAZ2B block	Six1-Eya2 blk	G9a inh	JMJD2A Tudor	CtBP-E1A blk	HP1b binding inh
COc1ccc(Cl)cc1NC(=O)C1CCCN(S(=O)(=O)c2ccc3c(c2)CCCC(=O)N3)C1 (centres undefined)	0%[57.1 µM]	.	-34%[59 µM]	-26%	.	15%
CCOc1cccc(NC(=O)/C(C#N)=C/c2cccnc2)c1	-5%	-2	-5%[59 µM]	-13%	-6	19%
O=C(CN1C(=O)COc2ccc(S(=O)(=O)N3CCCC3)cc21)N1CCN(c2ccccc2)CC1	-19%	.	5%[59 µM]	-17%	.	-1%
CCCN(C(=O)Cc1nc(N)n[nH]1)C1(C(=O)Nc2c(C)cccc2C)CCCCC1	79µM*	21	-4%[12.7 µM]	-35%	3	43%
COCCNc1nnc(SCC(=O)Nc2cc(C)on2)s1	1%	3	50%[12.7 µM]	-5%	.	49%
CCOC(=O)c1sc(NCCNc2nc(C)c(C(=O)OCC)s2)nc1C	-12%	2	50µM*	50µM*	5	8%
CCc1ccc(Nc2n[n+](C)c(-c3ccc(C(=O)O)cc3)s2)cc1	-8%	.	2%[12.7 µM]	.	.	.
COc1cccc(CNc2ccc3[nH]c(=O)[nH]c3c2)c1OCc1ccc(F)cc1	45µM*	?	?	40µM*	-5	?
O=C1NC(=O)C2(N1)C(=O)c1cccc3cccc2c13 (centres undefined)	.	-6	.	.	-1	.
CC(=O)N1CN(Cc2ccccn2)Cc2c1sc1c2CCCC1	28µM*	-74*	?	40µM*	?	28%
O=C(/C=C\NCC(=O)c1ccccc1)c1ccc2ccccc2c1	-34%	-11	7.9µM*	?	-16	-14%
CCC(C)c1ccc(NC(=O)CN(C)CC(=O)Nc2cccc(OC)c2)cc1 (centres undefined)	50µM*	4	50µM*	5%	.	35%
CCN(CCCn1c(=S)[nH]c2ncccc2c1=O)c1ccccc1	-31%	4	1%	-25%	-6	9%
Cc1ccc(-n2nc(-c3ccco3)cc2C(=O)O)c(C)c1	45µM*	1	18µM*	56µM*	9	-24%
Cc1cccc([N+](=O)[O-])c1NC(=O)COC(=O)C1CC2CCCC(C1)C2=O (centres undefined)	-2%	4	5%[59 µM]	-8%	6	12%
Cc1c(Cl)cccc1NC(=O)c1ncn[nH]1	20µM*	?	11µM*	25µM*	-7	28%
Cc1ccccc1C1c2[nH]c3ccccc3c2CCN1Cc1cccn1-c1ncccn1 (centres undefined)	25µM*	-18	50µM*	?	.	-11%
O=C(N/N=C/C(Br)=C\c1ccccc1)c1ccc2nc[nH]c2c1	-22%	-20	2%[59 µM]	-34%	-77*	38%
CCN(CC)CCNC(=O)c1ccc(NC(=O)c2cc(-c3ccco3)nc3ccccc23)cc1	32µM*	-18	32µM*	?	-9	-9%
COc1cc2c(cc1OC)CN(Cc1cc(OC)c3c(c1)OCO3)CC2	50µM*	-7	?	8.9µM*	7	-9%
Nc1ccc2nc(CCc3ccccc3)[nH]c2c1	?	-12	7.9µM*	?	10	-6%

Screening results: PubChem, National Center for Advancing Translational Sciences (NCATS)
